Measured values reported in PubChem BioAssay (NCI).
The panel holds about 83,000 compounds, 20% with a hit somewhere; the sample as a whole holds those more often.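 Plates (96-well) were seeded with cells, treated with compound at one concentration, and incubated for 48 hours before percent growth was determined.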 Activity calls are given as the source filed them. The calls were made as follows: active = growth percent below 10; inactive = the rest.

Experiments:
Experiment in all cases: NCI-60 one-dose screen, 48 h (100 = growth as untreated, 0 = no growth, -100 = all killed)
Details in all cases: 10 µM unless noted
HCT-15 colon = tested on: HCT-15 colon
HT29 colon = tested on: HT29 colon
SNB-75 CNS = tested on: SNB-75 CNS
SNB-19 CNS = tested on: SNB-19 CNS
U251 CNS = tested on: U251 CNS
PC-3 prostate = tested on: PC-3 prostate
SK-MEL-5 melanoma = tested on: SK-MEL-5 melanoma
UACC-62 melanoma = tested on: UACC-62 melanoma
LOX IMVI melanoma = tested on: LOX IMVI melanoma
SK-MEL-28 melanoma = tested on: SK-MEL-28 melanoma
SK-MEL-2 melanoma = tested on: SK-MEL-2 melanoma
EKVX NSCLC = tested on: EKVX NSCLC
SN12C renal = tested on: SN12C renal
UO-31 renal = tested on: UO-31 renal
TK-10 renal = tested on: TK-10 renal
ACHN renal = tested on: ACHN renal
CAKI-1 renal = tested on: CAKI-1 renal
A498 renal = tested on: A498 renal
CCRF-CEM leukemia = tested on: CCRF-CEM leukemia
MOLT-4 leukemia = tested on: MOLT-4 leukemia

Measured: growth

CCn1c2ccccc2c2cc(C(O)c3cccc4ncccc34)ccc21 (stereo not given)
inactive: HCT-15 colon 11.6% | SNB-75 CNS 31.1% | SNB-19 CNS 36.4% | U251 CNS 19.2% | PC-3 prostate 13.4% | UACC-62 melanoma 16% | SK-MEL-28 melanoma 61.5% | SK-MEL-2 melanoma 51.5% | EKVX NSCLC 59.3% | SN12C renal 27.6% | UO-31 renal 11.9% | TK-10 renal 54.7% | ACHN renal 27.9% | CAKI-1 renal 43% | MOLT-4 leukemia 13.5%
active: HT29 colon 8.32% | SK-MEL-5 melanoma -4.22% | LOX IMVI melanoma -8.41% | A498 renal 8.73% | CCRF-CEM leukemia 8.21%

CCN(CC)c1ccc(/C=N/NC(=O)c2ccccc2Nc2ccnc(C(F)(F)F)c2)c(O)c1
active: SK-MEL-5 melanoma 3.96% | LOX IMVI melanoma 5.58%
inactive: HCT-15 colon 32.6% | HT29 colon 37.7% | SNB-75 CNS 43.8% | SNB-19 CNS 20.1% | U251 CNS 14.8% | PC-3 prostate 36% | UACC-62 melanoma 19.4% | SK-MEL-28 melanoma 47.9% | SK-MEL-2 melanoma 94.1% | EKVX NSCLC 30.5% | SN12C renal 22.2% | UO-31 renal 16% | TK-10 renal 33.3% | ACHN renal 11.9% | CAKI-1 renal 56.9% | A498 renal 47.8% | CCRF-CEM leukemia 14.5% | MOLT-4 leukemia 59.6%

Nc1ccc(N)c2c1C(=O)c1cccc([N+](=O)[O-])c1C2=O
active: UACC-62 melanoma 5.05% | CAKI-1 renal 5.03% | A498 renal -73.8%
inactive: HCT-15 colon 27.7% | HT29 colon 44.7% | SNB-75 CNS 22.6% | SNB-19 CNS 26.2% | U251 CNS 33.7% | PC-3 prostate 49.3% | SK-MEL-5 melanoma 23.8% | LOX IMVI melanoma 22.4% | SK-MEL-28 melanoma 102% | SK-MEL-2 melanoma 53.7% | EKVX NSCLC 38.2% | SN12C renal 25.9% | UO-31 renal 33.4% | TK-10 renal 45.3% | ACHN renal 15.9% | CCRF-CEM leukemia 48.3% | MOLT-4 leukemia 46.5%

O=C1NCCS(=O)(=O)/C1=C\C=C\c1cccc(C(F)(F)F)c1
active: UACC-62 melanoma -15% | LOX IMVI melanoma -73.6% | CCRF-CEM leukemia 0.774% | MOLT-4 leukemia 8.72%
inactive: HCT-15 colon 10.2% | HT29 colon 16.8% | SNB-75 CNS 71.2% | SNB-19 CNS 49.6% | U251 CNS 36% | PC-3 prostate 37.5% | SK-MEL-5 melanoma 34.5% | SK-MEL-28 melanoma 28.7% | SK-MEL-2 melanoma 54.8% | EKVX NSCLC 82.3% | SN12C renal 24.3% | UO-31 renal 26.8% | TK-10 renal 33.6% | ACHN renal 12.7% | CAKI-1 renal 55.4% | A498 renal 56.9%

Cc1ccc(-c2nc(C#N)c(S(=O)(=O)n3nc(C)cc3N)o2)cc1
inactive: HCT-15 colon 49.2% | HT29 colon 50.1% | SNB-75 CNS 97.6% | SNB-19 CNS 97.5% | U251 CNS 95.4% | PC-3 prostate 85% | SK-MEL-5 melanoma 90% | UACC-62 melanoma 96.1% | LOX IMVI melanoma 56.4% | SK-MEL-28 melanoma 93.8% | SK-MEL-2 melanoma 98.3% | EKVX NSCLC 121% | SN12C renal 90.1% | UO-31 renal 79.8% | CAKI-1 renal 82% | A498 renal 76.1%
active: TK-10 renal -64.9% | ACHN renal -37.8% | CCRF-CEM leukemia -18.8% | MOLT-4 leukemia -38%

CCCCCCCCOC(=O)c1c(C)[nH]c(/C=C2\N=C(c3ccc[nH]3)C=C2OC)c1C
active: HCT-15 colon 1.19% | HT29 colon -11.2% | SNB-75 CNS -20.8% | U251 CNS -8.43% | SK-MEL-5 melanoma -99.2% | UACC-62 melanoma -25.7% | LOX IMVI melanoma -44.9% | SK-MEL-28 melanoma -12.5% | SK-MEL-2 melanoma -70.3% | UO-31 renal -52.1% | TK-10 renal 9.67% | ACHN renal -18.9% | CAKI-1 renal -13.2% | A498 renal -7.97% | MOLT-4 leukemia 4.33%
inactive: SNB-19 CNS 25.4% | PC-3 prostate 18% | EKVX NSCLC 27.8% | SN12C renal 11.7% | CCRF-CEM leukemia 17.7%

C1=C2CCCC3=Cc4ccccc4OC23Oc2ccccc21
inactive: HCT-15 colon 20.1% | SNB-75 CNS 23% | SNB-19 CNS 27.4% | U251 CNS 26.5% | PC-3 prostate 34.7% | SK-MEL-5 melanoma 20% | UACC-62 melanoma 14.5% | LOX IMVI melanoma 23% | SK-MEL-28 melanoma 54.2% | SK-MEL-2 melanoma 36% | EKVX NSCLC 57.8% | SN12C renal 34.4% | UO-31 renal 43.3% | TK-10 renal 55.4% | ACHN renal 47.3% | CAKI-1 renal 27.2% | CCRF-CEM leukemia 18.3% | MOLT-4 leukemia 17.5%
active: HT29 colon 5.93% | A498 renal 5.61%

O=C(Nc1ccccc1)Nc1ccccc1CNc1nc(Nc2ccc(OCCN3CCCC3)cc2)ncc1Cl
inactive: HCT-15 colon 41.4% | HT29 colon 13.8% | SNB-75 CNS 90% | SNB-19 CNS 70.6% | U251 CNS 38.7% | PC-3 prostate 76.1% | SK-MEL-5 melanoma 57.2% | UACC-62 melanoma 86.1% | SK-MEL-28 melanoma 78.5% | SK-MEL-2 melanoma 49.9% | EKVX NSCLC 85.8% | SN12C renal 57.8% | UO-31 renal 39.6% | TK-10 renal 94.8% | ACHN renal 18.2% | CAKI-1 renal 62.7% | A498 renal 31.5% | CCRF-CEM leukemia 20.4% | MOLT-4 leukemia 37.9%
active: LOX IMVI melanoma -68.3%

C#CCOc1cccc(Nc2c(Cl)c(CCl)nc3ccc(Oc4ccccc4)cc23)c1
inactive: HCT-15 colon 12.3% | SNB-75 CNS 75.5% | SNB-19 CNS 62.5% | U251 CNS 24.9% | PC-3 prostate 78% | SK-MEL-5 melanoma 30.4% | UACC-62 melanoma 39.9% | SK-MEL-28 melanoma 65.4% | SK-MEL-2 melanoma 37.4% | EKVX NSCLC 76.5% | UO-31 renal 61.7% | TK-10 renal 76.5% | ACHN renal 63.5% | CAKI-1 renal 76.1% | A498 renal 99.7% | MOLT-4 leukemia 14%
active: HT29 colon 7.96% | LOX IMVI melanoma -34.1% | SN12C renal 5.93% | CCRF-CEM leukemia 9.4%

CN1CCN(Cc2ccc(NC(=O)c3cncc(C#Cc4c(N)ncc5ccccc45)c3)cc2C(F)(F)F)CC1
active: HCT-15 colon -71.7% | HT29 colon -70.1% | SNB-75 CNS -94.4% | SNB-19 CNS -82% | U251 CNS -98.7% | PC-3 prostate -57.8% | SK-MEL-5 melanoma -91.9% | UACC-62 melanoma -93.8% | LOX IMVI melanoma -94.3% | SK-MEL-28 melanoma -83.2% | SK-MEL-2 melanoma -79.2% | EKVX NSCLC -34.8% | SN12C renal -97.4% | UO-31 renal -78.8% | TK-10 renal -97.6% | ACHN renal -91.5% | CAKI-1 renal -66.2% | A498 renal -63.2% | CCRF-CEM leukemia -7.03% | MOLT-4 leukemia -41.3%

COc1ccc2c(c1)C(c1c[nH]c3ccccc13)(c1c[nH]c3ccccc13)CCO2
inactive: HCT-15 colon 41.8% | HT29 colon 23.8% | SNB-75 CNS 28% | SNB-19 CNS 66.4% | U251 CNS 42.2% | PC-3 prostate 31% | SK-MEL-5 melanoma 66.2% | UACC-62 melanoma 44.9% | LOX IMVI melanoma 42.6% | SK-MEL-28 melanoma 54.2% | SK-MEL-2 melanoma 43.6% | EKVX NSCLC 35% | SN12C renal 50.6% | UO-31 renal 26.1% | TK-10 renal 59.7% | ACHN renal 45% | CAKI-1 renal 44% | A498 renal 82.9% | CCRF-CEM leukemia 36.7%
active: MOLT-4 leukemia 8.7%

COc1ccc(NC(=O)c2sc3nc(C)c(C(=O)c4ccccc4)cc3c2N)cc1
active: A498 renal -9.31%
inactive: HCT-15 colon 95.2% | HT29 colon 89.8% | SNB-75 CNS 107% | SNB-19 CNS 90.8% | U251 CNS 100% | PC-3 prostate 97% | SK-MEL-5 melanoma 103% | UACC-62 melanoma 79.9% | LOX IMVI melanoma 108% | SK-MEL-28 melanoma 89.9% | SK-MEL-2 melanoma 88.8% | EKVX NSCLC 94.7% | SN12C renal 99.5% | UO-31 renal 90% | TK-10 renal 86.6% | ACHN renal 95.1% | CAKI-1 renal 92.9% | CCRF-CEM leukemia 95% | MOLT-4 leukemia 88.5%

Brc1ccc(-c2nn(-c3ccccc3)cc2-c2nn[nH]n2)s1
inactive: HCT-15 colon 96.2% | HT29 colon 117% | SNB-75 CNS 92.7% | SNB-19 CNS 87.3% | U251 CNS 87.8% | PC-3 prostate 93.7% | SK-MEL-5 melanoma 90% | UACC-62 melanoma 85.1% | LOX IMVI melanoma 90.9% | SK-MEL-28 melanoma 96.2% | SK-MEL-2 melanoma 96.2% | EKVX NSCLC 83.5% | SN12C renal 80% | UO-31 renal 52.8% | TK-10 renal 102% | ACHN renal 89.5% | CAKI-1 renal 88.1% | A498 renal 65.7% | CCRF-CEM leukemia 90.9% | MOLT-4 leukemia 99.1%

COc1ccc(C2=NN3C(C2)c2cc(Br)ccc2OC3c2ccncc2)cc1 (stereo not given)
inactive: HCT-15 colon 73.1% | HT29 colon 109% | SNB-75 CNS 78.8% | SNB-19 CNS 81.4% | U251 CNS 75.3% | PC-3 prostate 63.2% | SK-MEL-5 melanoma 93.2% | UACC-62 melanoma 71.5% | LOX IMVI melanoma 62% | SK-MEL-28 melanoma 105% | SK-MEL-2 melanoma 97.5% | EKVX NSCLC 83.6% | SN12C renal 83.3% | UO-31 renal 44.6% | TK-10 renal 98.6% | ACHN renal 80.7% | CAKI-1 renal 45.2% | A498 renal 95.6% | CCRF-CEM leukemia 70% | MOLT-4 leukemia 68.5%

O=C1c2cccnc2C(=O)c2c1c(C(=O)OCCCN1CCOCC1)c1ccccn21
active: HCT-15 colon -42.2% | HT29 colon -67.8% | SNB-75 CNS -81.3% | SNB-19 CNS 9.22% | U251 CNS -70.7% | PC-3 prostate -0.15% | SK-MEL-5 melanoma -94.9% | UACC-62 melanoma -40.7% | LOX IMVI melanoma -29.1% | SK-MEL-2 melanoma -57.5% | SN12C renal -19.3% | UO-31 renal -42.6% | ACHN renal -37.3% | CAKI-1 renal -11.4% | A498 renal -20.2% | CCRF-CEM leukemia -5.87% | MOLT-4 leukemia 0.0972%
inactive: SK-MEL-28 melanoma 37.7% | EKVX NSCLC 19.6% | TK-10 renal 21.9%

CC(C)C(=O)Nc1ncc(C(=O)NCCN(Cc2ccccc2)C(=O)c2ccc(S(=O)(=O)Nc3ccccc3)cc2)s1
inactive: HCT-15 colon 96.6% | HT29 colon 104% | SNB-75 CNS 78.3% | SNB-19 CNS 97.1% | U251 CNS 97.4% | PC-3 prostate 94.3% | SK-MEL-5 melanoma 90.8% | UACC-62 melanoma 89.6% | LOX IMVI melanoma 104% | SK-MEL-28 melanoma 98.4% | SK-MEL-2 melanoma 97.8% | EKVX NSCLC 97.6% | SN12C renal 91.4% | UO-31 renal 80.2% | TK-10 renal 100% | ACHN renal 101% | CAKI-1 renal 92.4% | A498 renal 87.7% | CCRF-CEM leukemia 96.2% | MOLT-4 leukemia 75.1%
